The list is not random: actives were taken first. Their share in the collection is about 12%.
HP1b chromo inh: HP1-beta chromodomain-methylated histone interaction inhibition | Potency, µM (series often up to 114 µM), without a hit: at the highest dose activity change, negative = inhibition, most hits filed as inhibitors | AlphaScreen HP1-beta / biotin-H3K9me3 peptide binding | P83916 | AID 540317 | 390,000 compounds, 0.56% hits; also: nearly all actives have a fitted effect of over 70% in size
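Compound inhibition of the preformed complex between 50 nM HP1-beta and 50 nM biotinylated H3K9me3 peptide was read by AlphaScreen. Buffer was PBS pH 7.4 with 0.01% Tween-20. Incubations ran 30 min at room temperature, with 10 ug/mL donor/acceptor beads.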
G9a block: G9a (human) methyltransferase inhibition; 350,000 compounds, 8.8% hits; AID 504332; Potency, µM (highest dose often 102 µM), without a hit: at the highest dose activity, negative = inhibition, most hits filed as inhibitors; G9a H3K9 monomethylation, AlphaScreen, 2 h; Q96KQ7; also: % is scaled to controls: 0 for no effect and ±100 for the full control effect; nearly all actives have a fitted effect of over 75% in size
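Step 1: enzyme (final 20 nM) with compound, 15 min RT. Step 2: substrate peptide 500 nM and SAM 20 uM, 2 h RT. Step 3: anti-H3K9me1 antibody and AlphaScreen beads, 10 min, then plate read.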
JMJD2A Tudor inh: inhibitors of human JMJD2A Tudor domain; AID 504339; AlphaScreen JMJD2A-Tudor / H3K4me3 peptide binding; 390,000 compounds, 4.4% hits; Potency, µM (highest dose often 114 µM), inactives show at the highest dose activity change, negative = inhibition, hits mostly inhibitors; O75164; also: % is scaled to controls: 0 for no effect and ±100 for the full control effect; nearly all actives have a fitted effect of over 50% in size
Sfp PPTase inh: inhibitors of Bacillus subtilis Sfp phosphopantetheinyl transferase. Potency, µM, for the others: largest response in the series, negative = inhibition, usual class: inhibitors. AID 1490. 310,000 compounds, 3.5% hits. Biochemical Sfp PPTase activity, qHTS;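 also: the enzyme is Sfp with the accession as filed and its product quenches rhodamine fluorescence; 0% = enzyme reaction without inhibitor and -100% = no enzyme wells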
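With Hepes-Na pH 7.6 buffer containing 10 mM MgCl2, Sfp (15 nM) modified BHQ-2-YbbR (12.5 uM) using rhodamine-CoA (5 uM). Two reads 30 minutes apart at 525/598 nm yielded each well's rate.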
L3MBTL1 inh: inhibitors of human L3MBTL1; Q9Y468; AlphaScreen L3MBTL1–H3K9me1 peptide binding; Potency, µM (top dose mostly 57.1 µM), for inactives: at the highest dose activity, negative = inhibition, hits mostly inhibitors; 230,000 compounds, 0.66% hits; AID 485360; also: % is scaled to controls: 0 for no effect and ±100 for the full control effect; nearly all actives have a fitted effect of over 60% in size
Target sequence (Q9Y468 whole entry, looked up): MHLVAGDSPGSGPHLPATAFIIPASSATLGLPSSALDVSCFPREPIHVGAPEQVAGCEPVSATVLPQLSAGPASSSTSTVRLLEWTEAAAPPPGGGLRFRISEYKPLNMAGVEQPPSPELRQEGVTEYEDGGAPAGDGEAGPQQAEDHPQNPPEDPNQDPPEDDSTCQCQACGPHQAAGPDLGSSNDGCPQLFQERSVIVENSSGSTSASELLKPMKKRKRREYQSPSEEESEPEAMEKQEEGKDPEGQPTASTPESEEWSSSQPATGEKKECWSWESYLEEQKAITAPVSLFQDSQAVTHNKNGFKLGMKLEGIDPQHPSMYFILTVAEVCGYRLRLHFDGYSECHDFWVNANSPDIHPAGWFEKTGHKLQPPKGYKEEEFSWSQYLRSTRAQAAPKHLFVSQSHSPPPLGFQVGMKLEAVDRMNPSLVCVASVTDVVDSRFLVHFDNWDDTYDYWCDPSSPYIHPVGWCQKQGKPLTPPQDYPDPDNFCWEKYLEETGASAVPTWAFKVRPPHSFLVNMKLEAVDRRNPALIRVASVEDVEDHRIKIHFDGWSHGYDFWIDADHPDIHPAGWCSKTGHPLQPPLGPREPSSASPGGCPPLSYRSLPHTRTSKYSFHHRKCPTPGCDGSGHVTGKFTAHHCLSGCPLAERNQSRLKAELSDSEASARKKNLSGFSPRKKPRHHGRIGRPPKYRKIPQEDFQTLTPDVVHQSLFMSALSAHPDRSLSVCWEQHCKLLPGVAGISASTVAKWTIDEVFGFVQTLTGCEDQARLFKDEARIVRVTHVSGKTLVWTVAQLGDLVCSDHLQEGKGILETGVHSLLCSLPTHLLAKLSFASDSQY
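L3MBTL1 50 nM + b-AHA-H3(1-15)K9me1 75 nM, 30 min RT; compound added, 30 min RT; streptavidin donor/Ni-chelate acceptor beads 10 ug/mL each final, 30 min RT dark; AlphaScreen read.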
BAZ2B inh: blocks human BAZ2B; AlphaScreen BAZ2B-H3K14Ac peptide displacement; Potency, µM (series often up to 114 µM), for the others: top-dose activity change, negative = inhibition, usual class: inhibitors; 360,000 compounds, 4.4% hits; AID 504333; also: % is scaled to controls: 0 for no effect and ±100 for the full control effect; nearly all actives have a fitted effect of over 60% in size
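AlphaScreen displacement of biotin-H3(5-23)K14Ac peptide (50 nM final) from BAZ2B (50 nM final) in PBS pH 7.4, 0.01% Tween-20; complex preformed 30 min RT, then compounds (top 110 uM) 30 min RT, beads 20 min dark.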
The depositor's hits bear a star; u = inconclusive; x = not tested or not shown; [ ] = remark or other dose. Calls follow the shape of the dose curve; as a rule, active = well fitted curve in the direction sought with a large enough effect; inconclusive = small, poorly fitted or top-dose-only effect, or another doubt; inactive = no such curve, though single readings can be large; an effect the other way counts as inactive or inconclusive. Potency is read from the fitted curve at half-maximal effect.

SMILES	HP1b chromo inh	G9a block	JMJD2A Tudor inh	Sfp PPTase inh	L3MBTL1 inh	BAZ2B inh
CCN(CC)c1ccc(N=Cc2c(O)n(Cc3ccco3)c(=O)[nH]c2=O)cc1	24.1%	x	-5.3%	-9.6%	1.0%	-6.9%
Nc1c(C(=O)Nc2cccc(F)c2)sc2nc(-c3cccs3)ccc12	53.5%	-1.0%[59 µM]	12.8%	x	x	1.6%
O=C(N/N=C/c1c(O)n(C2CCCCC2)c(=S)[nH]c1=O)c1ccccc1O	45.2%	75.0%[59 µM]	7.4%	-13.4%	x	79.4µM*
Cc1cc(C(=O)OCC(=O)Nc2ccccc2F)c(C)n1C1CC1	0.6%	50.1µM*	-24.0%	x	-5.8%	-38.8%
O=c1[nH]c(=O)n([C@H]2C[C@@H](O)[C@@H](CO)O2)cc1C=CBr	x	40.5%[59 µM]	x	x	x	x
Oc1cc[c]([Hg][Cl])cc1	x	u	x	0.0562µM*	x	x
CC(C)(C)OC(=O)c1c(N)n(Cc2ccco2)c2nc3ccccc3nc12	53.3%	u	-8.9%	u	x	-0.8%
COc1ccc(CNC(=O)C(NC(C)=O)C(C)C)cc1OC (stereo not drawn)	35.8%	-4.3%	-4.1%	9.8%	x	4.8%
COc1ccc(OC)c(N2C(=O)CC(=O)NC2=O)c1	34.8%	u	-11.7%	2.8%	x	-20.9%
CCN(CC)c1ccc(/C=C2\C(=O)NC(=O)N(Cc3ccco3)C2=O)cc1	-12.3%	u	u	u	-26.7%	50.1µM*
COc1cc(OC)c2c(c1)OC(c1ccc(OC)c(OC)c1)C(O)C2 (stereo not drawn)	x	-23.9%[2.33 µM]	x	-1.6%	x	x
CN1CCN(S(=O)(=O)c2cccc(C(=O)N3CCN(c4ccccc4F)CC3)c2)CC1	18.1%	2µM*	-16.8%	x	-2.6%	6.7%
O=C1NC(=O)C(=Cc2ccc(OCCOc3ccc([N+](=O)[O-])cc3)cc2)C(=O)N1	-4.2%	22.4µM*	50.1µM*	50.1µM*	39.8µM*	44.7µM*
C=CCC1(C(C)CCC)C(=O)N=C(S)NC1=O (stereo not drawn)	x	3.1%[59 µM]	x	23.4%	x	x
O=C1NC(=O)N(c2ccc3c(c2)OCO3)C(=O)/C1=C\c1ccc(N2CCCCC2)o1	24.2%	-11.8%[59 µM]	-11.7%	-6.4%	-5.2%	-27.7%
Cc1nn(CCC#N)c2c1P(=S)(N1CCCC1)OC(c1ccc(F)cc1)=N2 (stereo not drawn)	14.1µM*	15.8µM*	u	10µM*	-5.4%	u
Nc1c2c(nc3sc4c(c13)CCCC4)CCCC2	17.0%	x	-8.3%	3.3%	-6.7%	-11.1%
O=c1[nH]c(=O)n(CCC2=CCCCC2)c(O)c1/C=N/Nc1ccccc1	51.4%	3.55µM*	-31.1%	2.3%	-0.8%	-24.1%
O=c1cccc2n1CC1CC2CN(Cc2c(Cl)cccc2Cl)C1 (stereo not drawn)	7.6%	35.5µM*	-35.9%	-7.1%	6.5%	56.2µM*
Cc1onc(-c2ccccc2Cl)c1C(=O)OCC(=O)c1ccc2c(c1)OCCO2	-6.1%	17.6%	u	-7.5%	-6.6%	16.3%
O=c1[nH]c(O)c(N=Nc2ccc(SC(F)F)cc2)c(=O)[nH]1	35.8%	11.0%	-7.4%[11.4 µM]	21.4%	-7.3%	-5.8%
C[n+]1c2ccccc2nc2ccc(NCCO)cc21	39.8µM*	0.7%[2.33 µM]	u	79.4µM*	x	12.6µM*
CC1(C(=O)O)CCCC2(C)c3cc(O)ccc3CCC12 (stereo not drawn)	8.1%	x	-21.1%	x	x	x
COc1ccc(N/N=C/c2c(O)n(-c3cccc(C)c3)c(=O)[nH]c2=O)cc1	4.3%	2.24µM*	-29.6%	-26.7%	-7.6%	-13.7%
O=C(O)C1Sc2[nH]c(=O)sc2C2c3cc(Cl)ccc3OC(=O)C12 (stereo not drawn)	-15.6%	28.2µM*	u	50.1µM*	-12.1%	u
SMILES	HP1b chromo inh	G9a block	JMJD2A Tudor inh	Sfp PPTase inh	L3MBTL1 inh	BAZ2B inh
Cc1ccccc1CN1CCN(C(=O)Cc2ccccc2)CC1	22.4µM*	15.8µM*	11.2µM*	-3.2%	0.4%	25.1µM*
S=c1[nH]nc(C2CC2)n1Cc1ccccc1	-15.7%	6.31µM*	15.8µM*	56.2µM*	-19.0%	x
CN(CCc1ccccn1)Cc1ccc(Cl)cc1	u	10µM*	6.31µM*	u	x	44.7µM*
N#Cc1ccc(CN2CC[C@@]3(CCCNC3)C2)cc1	x	-9.7%[12.7 µM]	x	4.9%	x	x
O=C1NC(=O)C(=Cc2cccs2)C(=O)N1	15.4%[57 µM]	x	0.0%	x	x	x
O=C1CS[C@@H](c2ccccc2Cl)c2cc(Cl)ccc2N1	x	x	x	-2.0%	x	x
CCCCN1C(=O)/C(=C/c2ccc(N3CCCCCC3)cc2)C(=O)NC1=S	x	17.8µM*	x	-18.9%	u	u
CCCCC1C(=O)NC(=S)NC1=O	x	4.47µM*	x	10µM*	12.5%	-26.2%
CCOC(=O)c1c(-n2c(C)cc(C=C3C(=O)NC(=O)NC3=O)c2C)sc2c1CCCC2	35.8%	u	0.8%	-28.0%	1.5%	4.9%
CN(C)c1ccc(P(=O)(OC2CCCCC2)C(Nc2ccccc2)c2cccnc2)cc1 (stereo not drawn)	-16.8%	x	-20.8%	-6.6%	x	39.8µM*
O=C1C=CC2C3C(=O)N(c4ccccc4)C(=O)C3C1N2Cc1ccccc1 (stereo not drawn)	43.5%	x	-3.5%	x	x	x
C[C@@H]1C[C@@H]2[C@H]([C@H]3C=C(COC(=O)c4ccccc4)[C@@H](O)[C@]4(O)[C@@H](O)C(OC(=O)c5ccccc5)=C[C@@]14C3=O)C2(C)C	x	x	x	10.4%	x	x
O=C1NC(=S)N(c2ccc(Cl)cc2)C(=O)/C1=C/N1CCN(C(=O)c2ccco2)CC1	17.1%	50.1µM*	-8.3%	44.7µM*	0.6%	-38.9%
CN(C)c1ccc(P(=O)(Nc2ccc([N+](=O)[O-])cc2)N2CCOCC2)c(NC(=O)c2cccs2)c1 (stereo not drawn)	-8.5%	44.7µM*	-26.7%	-12.5%	-6.2%	u
Cc1ccc(S(=O)(=O)n2[nH]c(=O)cc2NC(=O)c2cccs2)cc1	x	u	x	8.0%	34.7%	-4.0%

Source: PubChem
